Test [1] can be described thus: TOX21_p53_BLA_p2_viability: Viability Assessment in the Tox21 HCT-116 p53 Agonism Beta-lactamase Assay, Phase 2 (AID 2283591).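 Note: actives lower the ATP signal meaning cytotoxicity.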 The gist of the method: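 HCT116 p53-bla cells, 4000/well, dosed after 5 h plating (217-fold dilution of DMSO stocks) and incubated 16 h at 37C. Viability taken as cellular ATP by CellTiter-Glo luminescence after 30 min RT; signal loss marks cytotoxicity.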

The target of test [2] is Cellular tumor antigen p53 (Homo sapiens) (UniProt P04637). Nature of the test: TOX21_p53_BLA_p2_ratio: Tox21 HCT-116 p53 Agonism Beta-lactamase Assay, Ratio, Phase 2 (AID 2283592). The gist of the method: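 Readout: blue/green (460/530 nm) FRET emission ratio after 2 h CCF4-AM loading at room temperature, excitation 405 nm. HCT116 p53 bla cells, 16 h compound exposure at 37C, 5% CO2; agonist direction fitted against DMSO baseline.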
Cellular tumor antigen p53 (Homo sapiens), sequence (P04637 whole entry, looked up): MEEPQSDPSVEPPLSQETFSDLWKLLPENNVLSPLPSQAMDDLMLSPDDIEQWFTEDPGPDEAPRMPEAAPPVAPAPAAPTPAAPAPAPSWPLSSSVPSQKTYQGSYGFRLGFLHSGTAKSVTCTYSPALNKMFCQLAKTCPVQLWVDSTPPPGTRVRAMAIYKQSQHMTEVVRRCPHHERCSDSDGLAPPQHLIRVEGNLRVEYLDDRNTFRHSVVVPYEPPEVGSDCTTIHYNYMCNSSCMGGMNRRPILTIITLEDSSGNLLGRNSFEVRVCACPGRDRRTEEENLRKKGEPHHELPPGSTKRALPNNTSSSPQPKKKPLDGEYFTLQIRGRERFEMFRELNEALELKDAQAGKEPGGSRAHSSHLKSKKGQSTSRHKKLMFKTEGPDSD

Test [3] can be described thus: TOX21_p53_BLA_p3_viability: Viability Assessment in the Tox21 HCT-116 p53 Agonism Beta-lactamase Assay, Phase 3 (AID 2283593).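 Note: cells exposed to compound for 16 h before reading.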 The gist of the method:
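HCT116 cells, 4000/well, dosed 5 h after plating by pin transfer (217-fold dilution from DMSO stock) and incubated 16 h at 37C, 5% CO2. Viability read as ATP luminescence with CellTiter-Glo after 30 min at room temperature.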

A short description of test [4]: TOX21_p53_BLA_p5_viability: Viability Assessment in the Tox21 HCT-116 p53 Agonism Beta-lactamase Assay, Phase 5 (AID 2283600). The gist of the method: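 ATP luminescence (CellTiter-Glo, 30 min, RT) served as the viability read-out, with loss of signal indicating cytotoxicity. Compounds in DMSO were pinned at a 217-fold dilution onto 4000 cells/well and incubated 16 h, 37C.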

Test [5] addresses Cellular tumor antigen p53 (Homo sapiens) (UniProt P04637). Nature of the test: TOX21_p53_BLA_p3_ratio: Tox21 HCT-116 p53 Agonism Beta-lactamase Assay, Ratio, Phase 3 (AID 2283596). The gist of the method: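 Cells were seeded at 4000/well, rested 5 h at 37C, then dosed with DMSO compound solutions (217-fold dilution) for 16 h. CCF4-AM substrate was loaded for 2 h at room temperature, and the 460/530 nm emission ratio was fitted for gain of signal versus DMSO.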

Test [6] in a line: TOX21_p53_BLA_p4_viability: Viability Assessment in the Tox21 HCT-116 p53 Agonism Beta-lactamase Assay, Phase 4 (AID 2283597).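 Note: hits lower the luminescence signal meaning cytotoxicity.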 The gist of the method: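 ATP content by CellTiter-Glo luminescence, 30 min RT, read after the beta-lactamase ratio step. Cells: HCT116, 4000/well, compound added after 5 h, exposure 16 h at 37C. Signal loss = reduced viability.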
Test [7] has as its target Cellular tumor antigen p53 (Homo sapiens) (UniProt P04637). Nature of the test: TOX21_p53_BLA_p5_ratio: Tox21 HCT-116 p53 Agonism Beta-lactamase Assay, Ratio, Phase 5 (AID 2283599). An outline of the steps:
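HCT-116 p53-bla cells (4000/well) plated 5 h, dosed with compound (217-fold DMSO dilution) for 16 h at 37 C; CCF4-AM substrate 2 h at room temperature. Activity is the 460/530 nm emission ratio (405 nm excitation), fitted in gain-of-signal direction versus DMSO.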

For test [8] the target is unchanged. Nature of the test: TOX21_p53_BLA_p4_ratio: Tox21 HCT-116 p53 Agonism Beta-lactamase Assay, Ratio, Phase 4 (AID 2283601). The gist of the method:
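HCT-116 p53 beta-lactamase reporter cells (4000/well) preincubated 5 h, then compound (217-fold dilution of DMSO stock) for 16 h at 37C. CCF4-AM substrate added 2 h at room temperature; 460/530 nm emission ratio fitted upward versus DMSO.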

Test [9] concerns the target Thyroid hormone receptor alpha (Rattus norvegicus) + Thyroid hormone receptor beta (Rattus norvegicus) (UniProt P18113+P63059). Put plainly: TOX21_TR_LUC_GH3_Antagonist_Followup: Tox21 GH3 Thyroid Hormone Receptor Antagonism Luciferase Follow-Up Assay (AID 2283942). The gist of the method: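 Luminescence read-out (ONE-Glo, 30 min at room temperature) in GH3 reporter cells challenged with 1.0 nM T3 final. Compounds ran at 92 uM to 5nM over 15 concentrations for 24 h; DMSO served as negative control and baseline.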

The target of the next test is THRA (gene 7067) (UniProt P10827). Nature of the test: TOX21_TRA_COA_Antagonist_Followup_ratio: Tox21 Thyroid Hormone Receptor alpha Antagonism through Coactivator Recruitment Follow-Up Assay, Ratio (AID 2283953). An outline of the steps:
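We measured antagonism of T3-type coactivator recruitment using a TR-FRET ratio (emission 520 and 495 nm) between a Tb-labelled anti-GST antibody on TRα LBD (2.5 nM) and SRC-2 peptide (200 nM). Activity was scaled between DMSO and T3 wells.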

Test [10] in a line: TOX21_TRB_BLA_Antagonist_Followup_viability: Viability Assessment in the Tox21 Thyroid Hormone Receptor beta Antagonism Beta-lactamase (BLA) Follow-Up Assay (AID 2283961). An outline of the steps:
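Viability read as CellTiter-Glo ATP luminescence (loss of signal = cytotoxicity) in the same plates as the TRβ-bla readout. TRβ-LBD/GAL4 UAS-bla HEK293T cells were exposed to compounds, 11 concentrations in triplicate, for 18 h at 37C/5% CO2.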

For a further test, the target named is THRB (gene 7068) (UniProt P10828). Put plainly: TOX21_TRB_COA_Antagonist_Followup_ratio: Tox21 Thyroid Hormone Receptor beta Antagonism through Coactivator Recruitment Follow-Up Assay, Ratio (AID 2283967). An outline of the steps: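 GST-TRb LBD 5.0 nM + 0.10% BSA, compound added; fluorescein-SRC-2 peptide 200 nM, Tb-anti-GST Ab 2 nM. TR-FRET, ex 340 / em 520:495 ratio. Norm: DMSO 0%, T3 100%.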
THRB (gene 7068), sequence (P10828 whole entry, looked up, the tested form may be a part): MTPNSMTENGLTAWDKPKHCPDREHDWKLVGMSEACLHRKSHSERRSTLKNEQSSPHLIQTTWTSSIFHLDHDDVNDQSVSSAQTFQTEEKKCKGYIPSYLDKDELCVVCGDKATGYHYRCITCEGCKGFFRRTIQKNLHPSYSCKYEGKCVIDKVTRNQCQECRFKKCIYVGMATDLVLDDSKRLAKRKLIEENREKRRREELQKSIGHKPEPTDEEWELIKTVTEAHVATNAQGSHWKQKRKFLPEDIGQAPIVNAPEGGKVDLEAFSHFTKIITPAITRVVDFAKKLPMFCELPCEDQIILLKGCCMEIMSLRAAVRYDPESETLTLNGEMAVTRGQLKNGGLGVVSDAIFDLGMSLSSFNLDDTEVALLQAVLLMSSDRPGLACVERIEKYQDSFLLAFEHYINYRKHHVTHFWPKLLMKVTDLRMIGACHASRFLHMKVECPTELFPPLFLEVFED

Test [11] addresses Retinoic acid receptor RXR-alpha (Homo sapiens) (UniProt P19793). Nature of the test: TOX21_TR_RXR_BLA_Antagonist_Followup_ratio: Tox21 Thyroid Hormone Receptor beta Retinoid X Receptor alpha (RXRa) Antagonism Beta-lactamase (BLA) Follow-Up Assay, Ratio (AID 2283972). The gist of the method:
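Beta-lactamase reporter readout as cleaved/uncleaved substrate ratio (460:530 nm) after 2 h substrate loading at room temperature. GAL4-RXRa bla HEK293T cells were exposed 16 h at 37C to 11-point compound series; loss of signal scored against DMSO baseline.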

A short description of test [12]: TOX21_TR_RXR_BLA_Antagonist_Followup_viability: Viability Assessment in the Tox21 Thyroid Hormone Receptor beta Retinoid X Receptor alpha (RXRa) Antagonism Beta-lactamase (BLA) Follow-Up Assay (AID 2283979). The gist of the method: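 RXRa-bla HEK293T cells (2,500/well, phenol red-free DMEM, 2% charcoal-stripped FBS) were attached 5 h, then exposed to compounds at 11 concentrations in triplicate for 16 h at 37C. Viability measured by CellTiter-Glo ATP luminescence, bidirectional fitting versus DMSO.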

Results filed as inconclusive are left out. Active and inactive are the calls of the source. Rule for the calls: active = hit-call score of the fitted dose curve at least 0.9, where 1 is the maximum; inconclusive = response in the unintended direction; inactive = score below 0.9.

THRA (gene 7067), sequence (P10827 whole entry, looked up, the tested form may be a part): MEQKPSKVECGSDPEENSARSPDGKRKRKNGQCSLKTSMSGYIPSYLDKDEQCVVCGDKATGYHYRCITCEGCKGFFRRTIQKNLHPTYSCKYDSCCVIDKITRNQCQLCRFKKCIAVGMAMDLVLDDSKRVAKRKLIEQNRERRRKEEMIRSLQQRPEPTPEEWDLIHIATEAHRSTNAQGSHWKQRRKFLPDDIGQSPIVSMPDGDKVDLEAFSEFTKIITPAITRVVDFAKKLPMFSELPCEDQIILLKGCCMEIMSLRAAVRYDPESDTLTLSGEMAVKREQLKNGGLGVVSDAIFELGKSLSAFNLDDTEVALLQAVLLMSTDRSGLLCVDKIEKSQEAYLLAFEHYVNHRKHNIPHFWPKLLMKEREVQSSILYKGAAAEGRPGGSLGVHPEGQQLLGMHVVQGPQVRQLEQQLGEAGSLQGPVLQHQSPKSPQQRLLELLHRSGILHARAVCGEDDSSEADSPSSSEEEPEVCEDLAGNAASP
Retinoic acid receptor RXR-alpha (Homo sapiens), sequence (P19793 whole entry, looked up, the tested form may be a part): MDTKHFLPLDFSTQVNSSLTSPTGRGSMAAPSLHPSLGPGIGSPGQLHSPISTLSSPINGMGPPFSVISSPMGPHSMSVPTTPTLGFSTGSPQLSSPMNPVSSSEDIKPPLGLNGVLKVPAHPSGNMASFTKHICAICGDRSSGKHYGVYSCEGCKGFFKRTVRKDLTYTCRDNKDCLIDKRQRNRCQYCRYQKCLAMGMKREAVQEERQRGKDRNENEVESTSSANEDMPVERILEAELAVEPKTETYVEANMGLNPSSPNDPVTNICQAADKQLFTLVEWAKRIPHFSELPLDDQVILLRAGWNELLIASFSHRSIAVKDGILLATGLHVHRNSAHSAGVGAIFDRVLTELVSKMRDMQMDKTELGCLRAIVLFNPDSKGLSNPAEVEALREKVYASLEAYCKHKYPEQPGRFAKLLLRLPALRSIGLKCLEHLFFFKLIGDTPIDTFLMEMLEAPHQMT

As to `ClC(Cl)(Cl)C(Cl)(Cl)Cl`, the result in test [1], in test [2], in [3] and in test [4] was inactive.

Consider `O=P(O)(O)C(Cl)(Cl)P(=O)(O)O`, for which the result in [1], in test [2], in test [5], in [6], in [7] and in test [4] was inactive. The outcome in [8] was inactive.

Consider `CC(C)NCC(O)c1ccc([N+](=O)[O-])cc1` (stereo unspecified), for which the outcome in [1], in test [2], in test [3], in [6], in test [4] and in [8] was inactive.

For the molecule `Nc1nc(N)c(N)c(N)n1`, the result in [1], in test [2], in test [5] and in test [6] was inactive.

Take `CCC(COC(=O)c1cc(OC)c(OC)c(OC)c1)(c1ccccc1)N(C)C` (stereo unspecified): the outcome in [1], in [2], in test [3], in test [4], in test [8] and in test [9] was inactive. Besides, the result (with THRA (gene 7067); in test [10]; with THRB (gene 7068); in test [11]; in test [12]) was inactive.

Usually AC50 stands for the concentration at which the activity in the assay is half-maximal. On to `CCCSc1cc(OC)c(CCN)cc1OC`, for which the call in test [1], in [6] and in test [4] was inactive. The AC50 in [2] was 26.1 µM (active); in test [5], 48 µM (active); in [7] it was 43.7 µM (active); in [8], 24.4 µM (active).

Regarding `COC(C)(C)C`, the call in test [1], in test [2], in test [5], in [6], in test [7] and in test [4] was inactive. Moreover, in [8], the result was inactive.

The values are drawn from PubChem BioAssay (EPA / NIEHS).
